Among all 53,000 sequences or so, about 3,700 (7%) were called active. The full list was thinned out, with actives kept by preference. A number with no mark means an inactive call.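 The calls were made as follows: active = gene knockdowns whose robust z-score for IL-1 alpha signal is at least 2 or at most -2, so actives lie on both sides; inactive = the rest.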
Test: Components of the Cytosolic LPS Sensing Pathway: Gene Identification via Genome-wide siRNA Screen;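 also: robust z of the log signal after scaling to non-targeting control siRNA wells of the plate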
Settings: RAW264.7 macrophages, IL-1a HTRF, actives lie on both sides, screened at 100 nM (by protocol), cells primed 5 h with Pam3CSK4 first
How it was run: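 IL-1a HTRF of supernatants after 24 hour LipidA transfection of Pam3CSK4-primed (5 hours) RAW264.7 cells, 48h post-siRNA transfection (100 nM). Scores: percent of plate negative-control median, then log-based robust z-score.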

With GGAUCGAGACAAGGCCAAATT against Fes the z-score was 3.22 (active).
With GCUGUCAGAAAUCUUCGACTT against E2f4 the z-score was 2.65 (active).
With GGCAAUUCACUGUGAGUAATT against Mettl21a the z-score was -2.18 (active).
In the case of CGGAAAUGUAAGUACUUUATT against Taf13, the z-score is reported as 2.25 (active).
With GGAAGGACAACACUGCACCTT against Cd40 the z-score was 2.44 (active).
For GGCAUUGACGAGGAUGACCTT against Supt3, the z-score was 2.74 (active).
For GACACCACAGUCAAAUCUGTT against Agr2, the z-score was -2.26 (active).
In the case of GGAGAUCUUCAAUAUGUUATT against Supt6, the z-score is reported as -2.25 (active).
In the case of GGAAGAGGAUAGGCAGGAATT against Gfer, the z-score is reported as 2.03 (active).
With GUUCUUCUCUGUUGGUGCUTT against Vmn1r24 the z-score was -2.12 (active).
For GGACUCUCAGAAGAAUGAUTT against Hmmr, the z-score was 2.98 (active).
For GGAGACAUUCCUGAAAGCUTT against Ankrd2, the z-score was -2.09 (active).
With GGACAUAGAGAACAUCAUCTT against Cabp7 the z-score was 4.02 (active).
In the case of GGGACAAGUUCAUCUGAUATT against Rin1, the z-score is reported as 2.06 (active).
In the case of GGCGGUGUUUUACUACAAGTT against Capn7, the z-score is reported as 3.99 (active).
For CCCAUGUACCACUUUGUCATT against Olfr430, the z-score was -2.05 (active).
With CAAUCCUCAACGAUUACAUTT against Ncor1 the z-score was 2.05 (active).
With GAGCCACUUUCUCAAGUGUTT against Pou3f1 the z-score was 3.02 (active).
With GCCAGUUUAAGUCUCUCCATT against Tmem168 the z-score was -2.37 (active).
With GGGCUGACUUCCUAUGACCTT against Adra2c the z-score was 2.14 (active).

Compared with GGAAUGAAGCCUGAACAGATT against Strc, GGACAAUGCCCUGUAUCAGTT against Clic3 is lower in z-score: 0.151 for the first, -0.822 for the second.

First: GGAUAGUCUCCUCAAAGAATT against Trmt10b
Second: CCAUACUACGGAUGUUUGATT against Calb2
The z-score of the first is higher: 0.7 for the first, 0.677 for the second.

Going from GGGUAUAGGGAUGGUGAAUTT against Ppil1 to GCUACUCAGUCAUUGAGCCTT against Tatdn2, the z-score falls from 0.834 to -1.85.

Going from GCAUCUCAAGGAUCUUCGGTT against Syngr4 to GGGCAACUUUGAGUUCGAATT against Dok2, the z-score rises from -0.0821 to 0.294.

Compared with CCUUACCCUGUGUAUCUUUTT against Naa80, GGCCAAGGUCAAUAACUCCTT against Rfc1 is lower in z-score: -0.0307 for the first, -0.755 for the second.

Going from GGACCACUACAUCAUAUACTT against Lcn4 to GGCCAAGACACCCUUGUUUTT against Zfp524, the z-score rises from -1.17 to -0.376.

Compared with GGAAGAGAAAGCAAAGUCATT against Ddx19a, GGUUCUGGAAGAAGAAAAGTT against Irgq is higher in z-score: -0.43 for the first, 1.31 for the second.

Going from GGUUCUGUAAAUUCAACUATT against Zfp593 to CUACGAGCCACUUCUGAGATT against Krt87, the z-score falls from 0.706 to -0.431.

First: GAACUGAAGAAGCAGAUUGTT against Isg15
Second: GGCAUUAUGAGCAUCUCGGTT against Tnfrsf11a
The z-score of the first is higher: 0.601 for the first, -0.394 for the second.

First: GGAGACACCAGACCAACAATT against Gm5458
Second: CCAUACAAGUAUCCGAACUTT against 1700102P08Rik
The z-score of the first is lower: 0.242 for the first, 1.03 for the second.

Going from GCCUCAGCAUUACCACUAUTT against Pof1b to GGUGAUGCAGCAGAUCAUUTT against Nfyc, the z-score rises from -1.86 to 0.0427.

Going from GUGGAAAACAAGUGGCGGUTT against Cox7c to GGAGAACUAUUCAGAAACUTT against Btbd11, the z-score falls from 0.241 to -0.0178.

First: GCGGUGCCAAAGGUAUUAATT against Rad51ap1
Second: GCAAGAAGGGACACAGUUUTT against Plk1
The z-score of the first is lower: -0.0801 for the first, 0.276 for the second.

Compared with GGAAAACCAAGACCACAAATT against Hmgn5, GGUGCUUGAUUUUGUGCAGTT against Psmd13 is lower in z-score: 1.39 for the first, -0.00516 for the second.

First: CCCUUUAAUACAUACAGUUTT against Mesp2
Second: GCCCAAGGUGAUCAUUAUUTT against Casp1
The z-score of the first is higher: 1.14 for the first, -0.15 for the second.

Compared with GGUUGUAAGGAACUCUUGGTT against Slc22a29, GGACAUUCCUGAACAUAAUTT against Pcdha3 is lower in z-score: -0.628 for the first, -1.17 for the second.

Compared with GAAGCCUAAUCCCUUAAUCTT against Oas1g, CCAUUUCAGGCAUGAAGAATT against Tsga10 is lower in z-score: 1.07 for the first, -1.13 for the second.

Compared with GGUCAAUAUUCUUAUGUCCTT against S1pr3, GGAAUUGGAUGUGAGCAACTT against Vasn is higher in z-score: 0.245 for the first, 0.586 for the second.

First: GCCAUGGGUCUCAGAAAGATT against Zxda
Second: UGAUAGUCUCCACUAAAUUTT against Gm4884
The z-score of the first is higher: -0.247 for the first, -0.265 for the second.

Going from GGAUCCUUUGGUUAUAAGATT against Nav1 to GGUCUUUAGCAGAGAAAAUTT against Zfp420, the z-score rises from -1.28 to -0.201.

First: GCCCACAGUCAUUAAACUATT against Nipal4
Second: GGAUCAAAUCAAGAAGAUGTT against Chmp5
The z-score of the first is higher: 0.723 for the first, 0.627 for the second.

First: CCCAGGGUGUCAAUCUAAATT against Cby1
Second: CGAAAAUACGUCAAAGCUCTT against Abca8b
The z-score of the first is higher: -0.381 for the first, -0.656 for the second.

First: GGGCACUGACAAACGUAUUTT against Olfr433
Second: GGACUUCGUGAACAAGAUCTT against Grin2b
The z-score of the first is higher: -0.34 for the first, -0.439 for the second.

Going from GCGGCCACGGGACGGCGGUTT against Hmx2 to GGUCAUGACAGGAUACCCATT against Fam163b, the z-score falls from -0.455 to -1.99.

First: GGAGCCGUACAUCUUACACTT against Abhd1
Second: GCCGAGUGAAUGAAAGGACTT against Ppp1r32
The z-score of the first is higher: 0.33 for the first, -0.758 for the second.

Going from CCGUGGCGUAUGUGAUCAATT against Map3k5 to GGGAAAUGUUUUCCAAAGATT against Tep1, the z-score rises from -0.249 to 0.776.

Going from CCAUAUGUGCUCACCUUUATT against Marveld2 to CGAGUUUAAAGUGAGAAGATT against Pou1f1, the z-score rises from -0.641 to 0.488.

Going from GCCACUCUUUAAGAAUCUATT against Abcf1 to GCAUUGUCCGAGGUUUAUUTT against Tspan33, the z-score rises from -0.552 to 0.64.

Compared with “GGUGCUAUGUGCGUUUGAUTT against 9830107B12Rik”, GGCGGAUGAACAAAGUUGGTT against Polr1e is lower in z-score: 1.97 for the first, 0.0863 for the second.

Compared with GGAGAAUAAGCAAAUCCUUTT against Cfap20dc, GGUCCCAUAUACCAGAUCUTT against Slc3a1 is higher in z-score: -0.937 for the first, 1.63 for the second.

First: UGUCAGUGCAGAAUAGCACTT against Olfr658
Second: CGACACUCAAUGUGAACUUTT against Grtp1
The z-score of the first is lower: -1.17 for the first, -0.881 for the second.

Compared with GCCAGUCAUGCCUAUUUUCTT against Zmym6, GGUGUGAGUGUCGGAAUCUTT against Islr2 is higher in z-score: -0.528 for the first, 0.138 for the second.

First: GGAAUGGUUUUAUUUUUGGTT against Noa1
Second: GGUACCUCUGUAUUCAGCCTT against Olfr121
The z-score of the first is lower: -0.0245 for the first, 0.78 for the second.

Going from GGAAACUACAAAUUUGGCATT against Krtap6-2 to CCCACAGUAAAUUCAACGGTT against Gm5069, the z-score falls from 0.195 to 0.00754.

Compared with UACCCAUUGUCAAGUUGGATT against Grm4, GGACCUGUGUGUUCUUUGATT against Amhr2 is higher in z-score: -0.634 for the first, -0.505 for the second.

Compared with CCUUGGCAGGUAUAGUGUUTT against Klk9, GGAUCCCAGUUCUGGGUAATT against Dok1 is higher in z-score: -1.09 for the first, -0.0628 for the second.

First: GCCUAUUUGACGUGCAGAGTT against Crocc
Second: GCUGUUUUAUCUCCAAUGGTT against Araf
The z-score of the first is lower: -0.0336 for the first, 1.73 for the second.

First: GGCAUUGAUCACUGACAGCTT against 9530077C05Rik
Second: GGACCAUACAUAUUCAAAATT against Aph1b
The z-score of the first is higher: 0.827 for the first, 0.0294 for the second.

Compared with GUCCUGAAGAAGCUCAAGATT against Cartpt, GGGACAGUACAGAGUGCUGTT against Hmx1 is higher in z-score: -0.513 for the first, 0.755 for the second.

Going from GGAUGAGGAGAUAAAGUCUTT against Misp to GGAAUAAAACUUCUGAGAATT against Oog1, the z-score falls from -0.981 to -1.66.

Compared with GAAAACUCAAACAGCAUAUTT against Vmn1r216, GUAACUCGCUUCUUGGUGGTT against Slc22a15 is lower in z-score: 0.833 for the first, 0.464 for the second.

Going from GGUUCAAUGCUCCCUUCGATT against Ghrl to GGCUCACCUGAUACACUUUTT against Ramp2, the z-score falls from 0.712 to 0.707.

Going from GCCUUGAAAUGUCUGUAGCTT against Nkiras1 to GGUGGAAUAACAGAUAAAATT against Cutc, the z-score falls from 0.981 to 0.255.

Work on GGAGAAAGGAUUAUAGAUGTT against Klk7 yielded a z-score of 0.202.
